# According to ChEMBL document CHEMBL4808148, “HDAC6 screening dataset using tau-based substrate in an enzymatic assay yields selective inhibitors and activators” (2021):
# The whole screen tested about 5,600 compounds, of which about 390 (7%) showed an effect of 50% or more. Only a selection was taken, and strong results are over-represented in it overall. Positions of bridges follow the written chain, without caps; N, C: chain ends. Non-standard residues stand in square brackets, D forms with d. Residues, ends and D or L forms follow the SMILES beside them. hArg = N=C(N)NCCCC[C@H](N)C(=O)O; Mpa = O=C(O)CCS
# Target: T1, Protein deacetylase HDAC6 (Homo sapiens) (UniProt Q9UBN7)
# T1 sequence (whole entry): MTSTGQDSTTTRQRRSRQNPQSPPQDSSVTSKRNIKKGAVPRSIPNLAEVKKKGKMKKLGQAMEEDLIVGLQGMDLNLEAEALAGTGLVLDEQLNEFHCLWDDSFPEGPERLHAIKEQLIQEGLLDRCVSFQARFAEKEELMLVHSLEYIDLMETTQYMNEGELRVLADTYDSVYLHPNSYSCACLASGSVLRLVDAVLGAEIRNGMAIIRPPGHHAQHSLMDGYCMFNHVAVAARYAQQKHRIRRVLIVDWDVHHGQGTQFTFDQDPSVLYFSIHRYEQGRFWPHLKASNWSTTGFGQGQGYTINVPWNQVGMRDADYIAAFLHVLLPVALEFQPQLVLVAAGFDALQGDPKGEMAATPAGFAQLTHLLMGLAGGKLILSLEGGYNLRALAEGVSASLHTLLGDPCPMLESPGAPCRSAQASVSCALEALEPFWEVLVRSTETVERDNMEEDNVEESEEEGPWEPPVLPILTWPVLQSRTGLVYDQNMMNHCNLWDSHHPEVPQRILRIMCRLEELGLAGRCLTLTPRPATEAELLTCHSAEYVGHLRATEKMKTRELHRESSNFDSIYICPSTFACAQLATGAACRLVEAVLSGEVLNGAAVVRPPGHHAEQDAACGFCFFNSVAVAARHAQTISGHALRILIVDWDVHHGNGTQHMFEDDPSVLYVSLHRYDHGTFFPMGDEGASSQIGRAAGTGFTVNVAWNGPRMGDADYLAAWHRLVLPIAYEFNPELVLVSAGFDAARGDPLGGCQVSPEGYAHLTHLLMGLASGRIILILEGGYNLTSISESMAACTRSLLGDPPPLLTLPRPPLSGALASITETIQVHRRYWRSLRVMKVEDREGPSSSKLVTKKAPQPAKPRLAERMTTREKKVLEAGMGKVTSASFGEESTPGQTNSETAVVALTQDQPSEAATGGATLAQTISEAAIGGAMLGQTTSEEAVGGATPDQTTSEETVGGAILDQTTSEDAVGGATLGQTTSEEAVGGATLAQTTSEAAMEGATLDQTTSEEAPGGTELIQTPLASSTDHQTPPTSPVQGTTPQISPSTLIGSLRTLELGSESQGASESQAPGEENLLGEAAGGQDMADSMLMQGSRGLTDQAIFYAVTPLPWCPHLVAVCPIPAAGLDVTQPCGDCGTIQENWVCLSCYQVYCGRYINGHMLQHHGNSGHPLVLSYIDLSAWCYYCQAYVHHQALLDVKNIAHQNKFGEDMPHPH
# Settings: at 10 µM
row,SMILES,inhibition [%]
1,COC(=O)[C@H](NC(=O)c1cc(-c2ccccc2)nc2ccccc12)c1ccccc1,30.8
2,O=C(O)COCCN1CCN([C@H](c2ccccc2)c2ccc(Cl)cc2)CC1,-6.59
3,CCOc1ccccc1C(N)=O,18.7
4,N[C@@H](Cc1ccc(B(O)O)cc1)C(=O)O,0.83
5,COc1ccc(OC)c(CN(C(C)=O)c2cc(F)ccc2Oc2ccccc2)c1,1.27
6,Cc1cccc(COc2cccc(/C=C3\C(=O)NN(c4ccccc4)C3=O)c2)c1,6.83
7,Cn1nc(-c2cccc(F)c2)n(C)c1=S,17.9
8,COc1cc(NC(=O)c2ccc(-c3ccc(Cl)cc3)o2)cc(OC)c1,1.11
9,CCc1cn([C@H]2C[C@H](O)[C@@H](CO)O2)c(=O)[nH]c1=O,-6.76
10,Clc1ccccc1CNC[C@H]1CC[C@H](CNCc2ccccc2Cl)CC1,9.4
11,NC(=O)C[C@H](N)C(=O)O,16.2
12,N#Cc1ncccn1,-1.21
13,NCCC(Oc1ccc(C(F)(F)F)cc1)c1ccccc1 (stereo not drawn),1.38
14,Cc1cc(OCCN2CCOCC2)nn1-c1ccc2ccccc2c1,10.2
15,O=C(c1c(O)nc2cc(Cl)ccc2c1O)C1CC1,-2.41
16,CN([C@@H](Cc1ccc(OS(=O)(=O)c2cccc3cnccc23)cc1)C(=O)N1CCN(c2ccccc2)CC1)S(=O)(=O)c1cccc2cnccc12,-4.11
17,Cc1c(C)c2c(c(C)c1O)C[C@@](C)(CCC[C@H](C)CCC[C@H](C)CCCC(C)C)OC2,18.1
18,Nc1ccn([C@@H]2O[C@H](CO)[C@@H](O)C2(F)F)c(=O)n1,-4.87
19,COC(=O)C1=C(C)NC(C)=C(C(=O)OCCSc2ccccc2)C1C (stereo not drawn),-9.24
20,O=c1c(O)c(-c2ccc(O)c(O)c2)oc2cc(O)ccc12,97.4
21,O=C(O)[C@H]1C[C@@H](CP(=O)(O)O)CCN1,7.25
22,CCCC(=O)OCOC(=O)C1=C(C)NC(C)=C(C(=O)OC)C1c1cccc(Cl)c1Cl (stereo not drawn),44.1
23,CCN(CC)CCCCN1c2ccccc2Oc2ccc(Cl)cc21,22.7
24,C#CCN[C@@H]1CCc2ccccc21,54
25,COc1ccc(Nc2ncnc3ccc(OC)cc23)cc1,27.1
26,CCN(CC)CC1CCN(c2ncc3ncnc(Nc4ccc(F)c(Cl)c4)c3n2)CC1,22.9

row,SMILES,inhibition [%]
1,COC(=O)C1=C(C)NC(C)=C(C(=O)O[C@@H]2CCCN(Cc3ccccc3)C2)[C@@H]1c1cccc([N+](=O)[O-])c1,16.7
2,COc1ccccc1OCC(O)COC(N)=O (stereo not drawn),75.6
3,O=C(Oc1ccccc1C(=O)O)c1ccccc1O,43.2
4,Cc1cc(-c2nc3cc(F)ccc3s2)ccc1NC(=O)[C@@H](N)CCCCN,28.4
5,O=C(O)c1cc(O)c2c(c1)[C@@H]([C@H]1c3cc(C(=O)O)cc(O)c3C(=O)c3c(O[C@H]4O[C@H](CO)[C@@H](O)[C@H](O)[C@H]4O)cccc31)c1cccc(O[C@H]3O[C@H](CO)[C@@H](O)[C@H](O)[C@H]3O)c1C2=O,17.7
6,O=C(Cc1ccc(-c2ccccc2)cc1)Nc1ccccn1,56.6
7,CCN(CC)c1ccc(/C=N/NC(=O)c2ccc(O)cc2)cc1,80
8,CCCCc1nc2cc(/C=C/C(=O)NO)ccc2n1CCN(CC)CC,102
9,CCCCCCCCCCCCCC(=O)OC(C)C,30.5
10,Cc1c(-c2ccccc2F)[nH]c(N)c1C#N,28.6
11,COc1ccc(CNC(=O)c2cc(-c3cncc(C)c3)ncc2-c2nccs2)nc1OC,8.47
12,CC(=O)NCC(=O)N[C@H](CCC(=O)O)C(=O)O (Ac-Gly-[dE]-OH),1.3
13,Fc1ccc(CN2CCC(Nc3ccc(C(F)(F)F)nn3)CC2)cc1F,20.4
14,N#Cc1cc(CN2CCC(Nc3ncnc4sc(Cl)cc34)CC2)ccc1F,6.29
15,CC1(C)CN2C(CS/C(=N\C3CCCCC3)NC3CCCCC3)=CSC2=N1,12.2
16,O=[N+]([O-])c1ccc2c(c1)S(=O)(=O)C=C2,20.7
17,Oc1cccc(-c2c3nc(c(-c4cccc(O)c4)c4ccc([nH]4)c(-c4cccc(O)c4)c4nc(c(-c5cccc(O)c5)c5ccc2[nH]5)CC4)C=C3)c1,36.9
18,CN(N=O)C(=O)N[C@@H](C=O)[C@@H](O)[C@H](O)[C@H](O)CO,-1.89
19,N[C@@H](C(=O)O)c1ccc(O)c(C(=O)O)c1,1.46
20,O=C(NCC(=O)N1CCCC1)Nc1ccc2cnccc2c1,-7.55
21,CCOC(=O)c1cc(C#N)c(N2CCC(C(=O)NS(=O)(=O)Cc3ccccc3)CC2)nc1C,21.9
22,Nc1ccn([C@@H]2C(F)=C(CO)[C@@H](O)[C@H]2O)c(=O)n1,8.8
23,C[C@H]1CN(C[C@H](Cc2ccccc2)C(=O)NCC(=O)O)CC[C@@]1(C)c1cccc(O)c1,72.7
24,Cc1cc(C)n(-c2cccc([C@H](CC(=O)O)CN3CC[C@@H](CCc4ccc5c(n4)NCCC5)C3)c2)n1,-4.01
25,CC1(C)C(/C=C/C=C/C=C/C=C2\N(CCCCS(=O)(=O)O)c3ccc4ccccc4c3C2(C)C)=[N+](CCCCS(=O)(=O)[O-])c2ccc3ccccc3c21,21.1
26,CCOc1ccc(-n2c(C(C)N(Cc3cccnc3)C(=O)Cc3ccc(F)c(C(F)(F)F)c3)nc3ncccc3c2=O)cc1 (racemic),-3.08

row,SMILES,inhibition [%]
1,O=P(O)(O)OC[C@H]1OC(O)(COP(=O)(O)O)[C@@H](O)[C@@H]1O (stereo partly drawn),8.76
2,Cc1cc(C)cc(NC(=O)Nc2ccc(OS(N)(=O)=O)cc2)c1,44.5
3,CCOc1ccccc1C(=O)O,0.84
4,N#Cc1cccc(C(=O)Nc2cc(-c3ccccc3)nn2-c2ccccc2)c1,70
5,C[N+]1(CCCCC[N+]2(C)CCCC2)CCCC1,1.14
6,CCC[C@H](NC(=O)[C@@H]1[C@H]2CCC[C@H]2CN1C(=O)[C@@H](NC(=O)[C@@H](NC(=O)c1cnccn1)C1CCCCC1)C(C)(C)C)C(=O)C(=O)NC1CC1,-8.83
7,CC(C)C[C@H](N)C(=O)O,5.48
8,N=C(N)NCCCC[C@@H]1NC(=O)CCSSC[C@@H](C(N)=O)NC(=O)[C@@H]2CCCN2C(=O)[C@H](Cc2c[nH]c3ccccc23)NC(=O)[C@H](CC(=O)O)NC(=O)CNC1=O ([Mpa][hArg]GDWPC-NH2; disulfide 1-7),6.3
9,NC(C(=O)O)c1ccc(C(=O)O)c(C(=O)O)c1 (racemic),1.97
10,Cc1c(F)cccc1NC(=O)Nc1ccc(Cl)c(S(=O)(=O)[C@H]2CCCNC2)c1O,36.1
11,COc1ccccc1OCC(O)CO (stereo not drawn),-8.39
12,C=CC(=O)Nc1cc2c(Nc3ccc(F)c(Cl)c3)ncnc2cc1OCCCN1CCOCC1,9.13
13,CCC(CC)(NC(=O)C(C)C)C(=O)N[C@@H](CCCNC(=N)N)C(=O)NC1(C(=O)NC(c2ccc(F)cc2)c2ccc(F)cc2)CCCC1,22
14,COc1ccc(N(C)c2nc(C)nc3ccccc23)cc1,-1.78
15,O=c1c(-c2ccc(O)cc2)coc2cc(O)cc(O)c12,112
16,COCCNC(=O)Cn1cnc([N+](=O)[O-])n1,6.28
17,C[C@@H]1O[C@@H](Oc2c(-c3cc(O)c(O)c(O)c3)oc3cc(O)cc(O)c3c2=O)[C@H](O)[C@H](O)[C@H]1O,-6.79
18,O=C(/C=C/c1cccc(S(=O)(=O)Nc2ccccc2)c1)NO,102
19,N#C/C(=C\c1ccc(O)c(O)c1)C(=O)NCc1ccccc1,53
20,CNc1cc2[nH]c(=O)n(-c3ccc(NC(=O)NS(=O)(=O)c4ccc(Cl)s4)cc3)c(=O)c2cc1F,32.7
21,CCC(=O)c1ccc(O)cc1,7.92
22,O=c1[nH]c(=O)n([C@H]2C[C@H](O)[C@@H](CO)O2)cc1F,12.7
23,Cn1ccc2cc(NC(=O)Nc3cccnc3)ccc21,88.1
24,N#CC(Cc1ccc(O)cc1)c1ccc(O)cc1 (stereo not drawn),21.2
25,O=C(Nc1cccnc1)c1cc(-c2ccnc(F)c2)ccc1OCc1ccccc1,9.93
26,CCCn1c(=O)c2[nH]c(-c3cnn(Cc4cccc(C(F)(F)F)c4)c3)nc2n(CC)c1=O,101

row,SMILES,inhibition [%]
1,c1ccc(COCCCc2c[nH]cn2)cc1,20.5
2,CCOC(=O)c1c(O)nc2cccc3c2c1-c1ccccc1C3=O,41.8
3,Cc1ccc(C(=O)Nc2ccc(CN3CCN(C)CC3)c(C(F)(F)F)c2)cc1C#Cc1cnc2cccnn12,32.8
4,Cn1c(=O)c2c(ncn2CC(=O)Nc2ccc(-c3ccccc3)nn2)n(C)c1=O,41.8
5,N[C@H](C(=O)O)c1ccc(O)c(C(=O)O)c1,-8.79
6,CCCCCCCCCCCCCCC[C@@H](O)[C@@H](N)CO,26
7,Fc1ccc(CNc2ncnc3ccc(F)cc23)cc1,-3.85
8,FC(F)c1nc2ccccc2n1-c1nc(N2CCOCC2)nc(N2CCOCC2)n1,29.1
9,C/C(=C\C(=O)Nc1ccccc1C(=O)O)c1ccc2ccccc2c1,27.8
10,Cc1ccc(-c2ccc(C)cn2)nc1,100
11,CN1CCN(c2ccc3nc(-c4c(N)c5c(F)cccc5[nH]c4=O)[nH]c3c2)CC1,86.8
12,COc1cc2ncnc(Nc3cccc(Br)c3)c2cc1OC,16.9
13,c1ccc2[nH]c(-c3cscn3)nc2c1,97.3
14,CCCCn1ccc(N2CCC(c3ccccc3)CC2)c(Cl)c1=O,59.9
15,Clc1ccc(N/N=C(\c2ccccc2)c2ccccn2)nc1,25.9
16,C=C1/C(=C\C=C2/CCC[C@]3(C)[C@@H]([C@H](C)/C=C/[C@@H](O)C4CC4)CC[C@@H]23)C[C@@H](O)C[C@@H]1O,1.78
17,CN1CCN(CCCN2c3ccccc3Sc3ccc(C(F)(F)F)cc32)CC1,59.5
18,CCCn1c(=O)c2[nH]cnc2n(-c2ccc(Cl)cc2)c1=O,20.4
19,CCCC1(CCC)CCC2(CCN(CCCN(CC)CC)C2)CC1,-1.4
20,N#C/C(=C\c1ccc(O)c(O)c1)C(N)=O,16.6
21,NC(=O)c1sc(-c2ccsc2)cc1N,101
22,CCS(=O)(=O)c1ccc2oc(-c3ccc4ccccc4c3)nc2c1,97.2
23,CN1CC(=O)N=C1NC(=O)Nc1cccc(Cl)c1,89.3
24,O=c1cc(N2CCOCC2)oc2c(-c3cccc4c3sc3ccccc34)cccc12,-7.08
25,Cc1nc2ccc(NC(=O)Nc3ccnc4cccnc34)cc2o1,76
